Experimental findings from PubChem BioAssay (Tox21) are described below.

Records with an inconclusive call do not appear. Activity calls are given as the source filed them. Unless noted, the call rests on the fitted dose curve; in most records, active means well fitted curve in the direction sought with a large enough effect in the repeat runs; inconclusive means weak or mixed curves; inactive means no such curve, though single readings can be large; an effect the other way counts as inactive or inconclusive.

In assay [1] the target is Progesterone receptor (Homo sapiens) (UniProt P06401). Nature of the assay: qHTS assay to identify small molecule antagonists of the progesterone receptor (PR) signaling pathway (AID 1346795; active means well fitted inhibition curve with a large enough effect in the signal ratio in the repeat runs, not every such curve was filed as active; the % refers to the signal ratio; further: potency means the concentration at half of the fitted maximal effect). The method in brief: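 Read-out is fluorescence from the LiveBLAzer B/G FRET substrate, cleaved by a UAS-controlled beta-lactamase in PR-UAS-bla HEK293T cells after 16 hr exposure to compound plus 1 nM promegestone (final), followed by 2 hr at room temperature.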
Chain of Progesterone receptor (Homo sapiens) (P06401 whole entry, looked up): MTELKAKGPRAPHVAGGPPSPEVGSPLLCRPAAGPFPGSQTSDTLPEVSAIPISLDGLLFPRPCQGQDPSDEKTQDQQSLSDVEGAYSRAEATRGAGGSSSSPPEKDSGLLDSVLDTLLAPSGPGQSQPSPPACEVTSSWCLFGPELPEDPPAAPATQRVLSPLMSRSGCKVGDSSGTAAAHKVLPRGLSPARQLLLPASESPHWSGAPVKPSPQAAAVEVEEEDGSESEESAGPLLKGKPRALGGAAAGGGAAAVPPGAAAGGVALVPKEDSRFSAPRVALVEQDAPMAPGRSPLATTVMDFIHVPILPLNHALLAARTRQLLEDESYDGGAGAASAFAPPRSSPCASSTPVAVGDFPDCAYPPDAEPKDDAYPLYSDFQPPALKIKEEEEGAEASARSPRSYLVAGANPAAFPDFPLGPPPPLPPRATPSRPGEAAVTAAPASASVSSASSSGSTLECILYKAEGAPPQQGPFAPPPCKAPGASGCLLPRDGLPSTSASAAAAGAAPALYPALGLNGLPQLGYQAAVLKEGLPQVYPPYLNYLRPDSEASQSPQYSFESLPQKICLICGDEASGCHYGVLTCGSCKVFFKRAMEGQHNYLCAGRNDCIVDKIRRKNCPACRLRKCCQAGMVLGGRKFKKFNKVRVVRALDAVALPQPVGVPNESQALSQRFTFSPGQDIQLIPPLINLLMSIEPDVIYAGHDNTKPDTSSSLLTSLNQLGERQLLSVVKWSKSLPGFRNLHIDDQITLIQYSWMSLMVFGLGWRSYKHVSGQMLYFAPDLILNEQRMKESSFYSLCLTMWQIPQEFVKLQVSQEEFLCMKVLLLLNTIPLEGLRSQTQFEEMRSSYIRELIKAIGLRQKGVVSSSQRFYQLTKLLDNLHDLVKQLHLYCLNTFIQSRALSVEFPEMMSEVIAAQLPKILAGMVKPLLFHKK

The nature of assay [2]: qHTS assay to identify small molecule antagonists of the progesterone receptor (PR) signaling pathway - cell viability counter screen (AID 1346798). Further: nearly all actives have a fitted effect of over 50% in size. Further: potency means the concentration at half of the fitted maximal effect. The essentials:
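HEK293T PR-UAS-bla, 2% charcoal-stripped FBS; 4 hr pre-plate; cpd + R5020, 16 h 37C; LiveBLAzer read first; then CellTiter-Glo 30 min RT, luminescence.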

The nature of assay [3]: qHTS assay to identify small molecule agonists of the progesterone receptor (PR) signaling pathway - cell viability counter screen (AID 1346799; calls by dose curve; further: nearly all actives have a fitted effect of over 45% in size; further: potency means the concentration at half of the fitted maximal effect). The essentials:
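Luminescence from CellTiter-Glo, added after the beta-lactamase FRET read in the same wells, gave cytotoxicity in PR-UAS-bla HEK293T cells treated with compounds for 16 hr at 37C.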

Assay [4] in a line: qHTS assay to identify small molecule antagonists of the TGF-beta/Smad signaling pathway - cell viability counter screen (AID 1346824). Further: nearly all actives have a fitted effect of over 50% in size. Further: potency means the concentration at half of the fitted maximal effect. The method in brief:
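SBE-bla HEK 293T cells were plated overnight at 37 C, then given compounds in DMSO plus TGF-beta1 (added as 0.25 ng/mL solution) for 5 hr. After the bla read, CellTiter-Glo was added to the same wells and luminescence read after 30 min at room temperature.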

The nature of assay [5]: qHTS assay to identify small molecule agonists of the TGF-beta/Smad signaling pathway - cell viability counter screen (AID 1346829). Further: nearly all actives have a fitted effect of over 45% in size. Further: potency means the concentration at half of the fitted maximal effect. The essentials: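 Same-well cytotoxicity: CellTiter-Glo added after the 2 hr room-temperature beta-lactamase substrate step, luminescence measured 30 min later; cells had 5 hr of compound at 37 C.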
Assay [6] can be described thus: qHTS assay to identify small molecule agonists of the TGF-beta/Smad signaling pathway (AID 1346859; active means well fitted activation curve with a large enough effect in the signal ratio in the repeat runs, not every such curve was filed as active; the % refers to the signal ratio; further: series mostly up to about 77 µM). The method in brief: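 SBE-bla HEK 293T, 4,000 cells/well, plated o/n; cpd in DMSO, 5 hr, 37 C/5% CO2; B/G FRET substrate 2 hr RT; ex 405, em 460/530 nm.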
Assay [7] can be described thus: Human pregnane X receptor (PXR) small molecule agonists, qHTS cell viability counter screen (AID 1346977). Further: nearly all actives have a fitted effect of over 50% in size. Further: potency means the concentration at half of the fitted maximal effect. The essentials: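 PXR-Luc HepG2, 2,000 cells/well, 5% charcoal-stripped FBS; 5hr settle; cpd 24hr, 37C/5% CO2; CellTiter-Fluor at 23hr, read 1hr later (fluorescence).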
Assay [8] can be described thus: Caspase-3/7 induction in HepG2 cells by small molecules, qHTS assay (AID 1346978). Further: nearly all actives have a fitted effect of over 15% in size. Further: potency means the concentration at half of the fitted maximal effect. The method in brief: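 Wild-type HepG2 cells (2,000/well) were settled 5 h at 37 C, 5% CO2, then exposed to compounds in DMSO for 17 h. Caspase-3/7 activity was read by luminescence 30 min after adding Caspase-Glo 3/7 reagent at room temperature.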
Assay [9] has as its target Thyrotropin-releasing hormone receptor (Homo sapiens) (UniProt P34981). Nature of the assay: qHTS assay to identify small molecule antagonists of the thyrotropin-releasing hormone receptor (TRHR) signaling pathway (AID 1346877; active means well fitted inhibition curve with a large enough effect in the repeat runs, not every such curve was filed as active; further: series mostly up to about 51 µM). The essentials: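 Kinetic fluorescence (3 min, 1 s resolution) following stimulation with TRH at 1 nM final; HEK293 cells bearing human TRHR; 5 min compound preincubation at RT; concentration-response over 15 points, triplicates.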

The target is the same in assay [10]. Put plainly: qHTS assay to identify small molecule agonists of the thyrotropin-releasing hormone receptor (TRHR) signaling pathway (AID 1346891; calls by dose curve; further: series mostly up to about 58 µM). The essentials: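 Intracellular calcium rise, read as fluorescence every second for 3 min, served as the agonist signal in dye-loaded HEK293 cells expressing TRHR; each compound ran at 15 concentrations in triplicate.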

Chain of Thyrotropin-releasing hormone receptor (Homo sapiens) (P34981 whole entry, looked up): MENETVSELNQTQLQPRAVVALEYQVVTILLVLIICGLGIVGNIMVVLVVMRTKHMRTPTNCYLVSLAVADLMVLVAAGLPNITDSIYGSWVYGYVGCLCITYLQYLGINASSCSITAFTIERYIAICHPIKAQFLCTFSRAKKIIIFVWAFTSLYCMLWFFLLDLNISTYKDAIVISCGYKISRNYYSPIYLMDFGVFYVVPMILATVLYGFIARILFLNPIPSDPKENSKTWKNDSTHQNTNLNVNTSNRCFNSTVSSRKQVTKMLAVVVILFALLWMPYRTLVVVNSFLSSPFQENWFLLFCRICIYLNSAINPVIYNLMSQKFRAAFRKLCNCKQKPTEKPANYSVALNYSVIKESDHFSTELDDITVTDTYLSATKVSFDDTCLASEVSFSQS

For the compound `CSc1ccc(C(=O)c2[nH]c(=O)[nH]c2C)cc1`, the Potency result in assay [1], in [2], in assay [3], in assay [4], in [5] and in [6] was “inactive” throughout. The Potency result in [7] and in assay [8] was “inactive” each time.

For the compound `Cc1nc(-c2ccc3c(c2)CCN(CCC2CCC(NC(=O)/C=C/c4ccc(F)cc4)CC2)CC3)no1` (stereo not drawn), the Potency entry in [1], in [2], in assay [3], in assay [4], in [5] and in [6] was “inactive” in each case. The Potency result in assay [9], in assay [10], in assay [7] and in [8] was “inactive” throughout.

Consider `CS(=O)(=O)CCNCc1ccc(-c2ccc3ncnc(Nc4ccc(OCc5cccc(F)c5)c(Cl)c4)c3c2)o1`, for which the Potency in [1] is 7.5 µM (active); in [2] it was 18.8 µM (active); in assay [3], 15 µM (active); in [7], 26.6 µM (active); in [8] it was 33.5 µM (active). In addition, the Potency entry in assay [4], in [5], in [9] and in assay [10] was “inactive” each time.

Turning to `CSc1cnc(C)cn1`, the Potency entry in [1], in assay [2], in assay [3], in assay [4], in assay [5] and in assay [6] was “inactive” throughout. For the same compound, the Potency result in assay [9], in assay [10], in assay [7] and in assay [8] was “inactive” each time.

`c1ccc(CSCc2ccccc2)cc1`: the Potency result in assay [1], in assay [2], in [3], in [4], in [5] and in assay [6] was “inactive” in each case. Further, the Potency result in assay [9], in assay [10], in assay [7] and in assay [8] was “inactive” in each case.

Regarding `CCC(N)(CO)CO`, the Potency result in assay [1], in assay [2], in assay [3], in assay [4], in [5] and in [6] was “inactive” in each case. In addition, the Potency result in [9], in assay [10], in assay [7] and in [8] was “inactive” in each case.

Regarding `O=C(O)c1c(Cl)cccc1Cl`, the Potency result in assay [1], in assay [2], in [3], in assay [4], in assay [5] and in assay [7] was “inactive” throughout. Moreover, the Potency entry in assay [8] is “inactive”.

In the case of `CSc1ccc2c(c1)C(N1CCN(C)CC1)Cc1ccccc1S2` (stereo not drawn), the figures for the Potency in assay [1], in [2] and in assay [3] were 26.6 µM (active), 26.6 µM (active) and 33.5 µM (active), respectively. Further, the Potency result in assay [4], in [5], in assay [6], in assay [9] and in assay [10] was “inactive” in each case.

For the compound `O=C1c2c(O)ccc(Nc3ccc(CCO)cc3)c2C(=O)c2c([N+](=O)[O-])ccc(O)c21`, the Potency result in [1], in [2], in [3], in assay [4], in assay [5] and in assay [9] was “inactive” throughout. For the same compound, the Potency entry in assay [10] and in assay [8] was “inactive” throughout. Besides, the Potency in assay [7] is 43.3 µM (active).

For the compound `CCCC(C)c1ccccc1O` (stereo not drawn), the Potency entry in [1], in assay [2], in [3], in [4], in assay [5] and in assay [6] was “inactive” in each case. In addition, the Potency entry in assay [9], in assay [10] and in [7] was “inactive” throughout.

Turning to `CCCCCCCCCCCC(=O)NCCCN(C)C`, the Potency in [1] was 61.1 µM (active); in [2] it was 54.5 µM (active); in assay [3], 30.6 µM (active); in [4], 49 µM (active); in assay [5], 54.9 µM (active); in [7], 38.6 µM (active). In addition, the Potency result in assay [6], in assay [9] and in [10] was “inactive” throughout.

In the case of `CN(C)[C@@H]1C(=O)C(C(N)=O)=C(O)[C@@]2(O)C(=O)C3=C(O)c4c(O)ccc(Cl)c4[C@@H](O)[C@H]3C[C@@H]12`, the Potency entry in [1], in [2], in assay [3], in [4], in assay [5] and in assay [9] was “inactive” each time. Moreover, the Potency entry in assay [10], in [7] and in assay [8] was “inactive” each time.

For `CO[Si](CCCNc1ccccc1)(OC)OC`, the Potency entry in [1], in [2], in [3], in [4], in assay [5] and in [6] was “inactive” throughout. Besides, the Potency result in [9], in assay [10], in assay [7] and in assay [8] was “inactive” each time.

With `O=C(O)c1ccc(Cl)c(Cl)c1`, the Potency entry in [1], in assay [2], in assay [3], in assay [4], in assay [5] and in [7] was “inactive” in each case. The Potency entry in assay [8] was “inactive”.

As to `N#CSc1ccc(N)c([N+](=O)[O-])c1`, the Potency in [1] and in assay [7] was 30.8 µM (active) throughout. The Potency entry in assay [2], in [3], in assay [4], in [5], in assay [6] and in assay [8] was “inactive” throughout.

On to `NC(=O)C1(N2CCCCC2)CCN(CCCN2c3ccccc3CCc3ccc(Cl)cc32)CC1`, for which the Potency was 23.7 µM (active) in assay [1]; 23.7 µM (active) in [2]; 16.8 µM (active) in assay [3]; 13.3 µM (active) in assay [7]; 33.5 µM (active) in assay [8]. For the same compound, the Potency entry in assay [9] and in assay [10] was “inactive” in each case.

In the case of `O=c1cccccc1O`, the Potency result in assay [1], in assay [2], in assay [4], in assay [5], in [6] and in assay [10] was “inactive” in each case. Further, the Potency result in assay [7] and in assay [8] was “inactive” throughout.

On to `Cc1cc(C2CCCCC2)n(O)c(=O)c1`, for which the values for the Potency in assay [1] and in [7] were 3.35 µM (active) and 26.6 µM (active), respectively. The Potency entry in [2], in [3], in assay [5] and in [8] was “inactive” throughout.

Regarding `COc1cc(-c2nc(NC(=O)c3cc4cc(C)cc(C)c4n3CC(=O)O)sc2CCC2CCCCC2)c(OC)cc1Cl`, the Potency is 12.5 µM (active) in assay [1]; 14.1 µM (active) in assay [2]; 11.2 µM (active) in [3]; 28.3 µM (active) in assay [5]; 31.5 µM (active) in [7].

Take `C/C=C(\C)C(=O)OCc1ccccc1`: the Potency result in assay [1], in [2], in assay [3], in [5], in assay [6] and in assay [7] was “inactive” each time. The Potency entry in assay [8] was “inactive”.

On to `CCN(Cc1cccnc1)C(=O)c1cccc(Cl)c1[C@]1(C)C(=O)N(Cc2ccc(OC)cc2OC)c2ccc(Cl)cc21`, for which the values for the Potency in assay [1] and in [7] were 16.1 µM (active) and 25.5 µM (active), respectively. The Potency result in [2], in [3], in [5], in [9], in [10] and in assay [8] was “inactive” throughout.

As for `Nc1ccc2cc(S(=O)(=O)O)cc(O)c2c1N=Nc1ccccc1C(F)(F)F`, the Potency result in [1], in assay [2], in assay [3], in assay [5], in assay [6] and in assay [9] was “inactive” throughout. Moreover, the Potency result in [10] and in assay [8] was “inactive” each time. Moreover, in assay [7], the Potency was 61.1 µM (active).
